Activity calls are given as the source filed them.
Columns and labels:
[1] = system: PRMT1 (protein arginine N-methyltransferase 1); assay: small molecules binding arginine methyltransferase PRMT1 – biochemical, small-molecule microarray, 635 nm fluorescence, primary screen (AID 1088); conditions: higher = more signal;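 also: binding of Prmt1 protein to compounds spotted on small-molecule microarray slides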
[2] = growth effects on S. cerevisiae YJM789 – YJM789 clinical isolate, OD600, 24 h, basal, primary screen (AID 1089); conditions: higher = more signal, called active from +8 up or from −8 down;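 also: growth of clinical yeast isolate S. cerevisiae YJM 789 seeded 1000 cells per well; test concentration not given here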
[3] = S. pombe growth modifiers, basal conditions – strain 972, OD600, 24 h, no modulator, primary screen (AID 1090);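 also: basal condition with compound alone and no growth modifier present; test concentration not given here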; conditions: S. pombe 972 growth, higher = more signal, called active from +8 up or from −8 down
[4] = budding yeast growth modifiers under rapamycin – strain BY4716, OD600, 96 h, primary screen (AID 1091); also: test concentration not given here; conditions: S. cerevisiae BY4716 + rapamycin, higher = more signal, called active from +8 up or from −8 down
[5] = biological target: Torsin-1A-interacting protein 2 (Homo sapiens) (UniProt Q8NFQ8); assay: small molecules binding lysate-expressed LULL1 – cell lysate, human LULL1 lysate, 635/667 nm fluorescence, primary screen (AID 1092); conditions: small-molecule microarray, hLULL1 lysate binding, 635 nm fluorescence; higher = more signal;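 also: probe is lysate of COS7 cells overexpressing human LULL1; score merges per-feature 667 nm fluorescence with signal-to-noise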
[6] = optical density change of DRC41 E. coli – strain DRC41, OD650, 24 h, E. coli filamentation project, primary screen (AID 1093);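 also: MC1000 strain lacking acrAB efflux and sulA so SOS filamentation is blocked; test concentration not given here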; conditions: E. coli DRC41 growth, higher = more signal, called active from +8 up or from −8 down
[7] = probe aLefty2 binding to arrayed compounds – biochemical, biotinylated probe, 635/667 nm fluorescence, primary screen (AID 1094); conditions: small-molecule microarray, higher = more signal;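 also: score merges spot fluorescence near 667 nm with spot signal-to-noise ratio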
[8] = system: Noggin (protein binding on small-molecule microarray); assay: small molecules binding Noggin protein – biochemical, 635/667 nm fluorescence, primary screen (AID 1095); conditions: 635 nm fluorescence, higher = more signal;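 also: score merges 667 nm feature fluorescence with signal to noise over triplicate slides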
[9] = biological target: Neurogenic locus notch homolog protein 3 (Homo sapiens) (UniProt Q9UM47); assay: small molecules binding NOTCH3 protein – biochemical, 635/667 nm fluorescence, primary screen (AID 1096); conditions: small-molecule microarray, 635 nm fluorescence, higher = more signal
[10] = probe aEGFR binding to arrayed compounds – biochemical, biotinylated probe, 635/667 nm fluorescence, primary screen (AID 1097); conditions: small-molecule microarray, higher = more signal;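 also: probe is a biotinylated anti-EGFR antibody binding compounds printed on slides; score combines fluorescence near 667 nm and signal to noise of each spot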

Chain of Neurogenic locus notch homolog protein 3 (Homo sapiens) (Q9UM47 whole entry, looked up): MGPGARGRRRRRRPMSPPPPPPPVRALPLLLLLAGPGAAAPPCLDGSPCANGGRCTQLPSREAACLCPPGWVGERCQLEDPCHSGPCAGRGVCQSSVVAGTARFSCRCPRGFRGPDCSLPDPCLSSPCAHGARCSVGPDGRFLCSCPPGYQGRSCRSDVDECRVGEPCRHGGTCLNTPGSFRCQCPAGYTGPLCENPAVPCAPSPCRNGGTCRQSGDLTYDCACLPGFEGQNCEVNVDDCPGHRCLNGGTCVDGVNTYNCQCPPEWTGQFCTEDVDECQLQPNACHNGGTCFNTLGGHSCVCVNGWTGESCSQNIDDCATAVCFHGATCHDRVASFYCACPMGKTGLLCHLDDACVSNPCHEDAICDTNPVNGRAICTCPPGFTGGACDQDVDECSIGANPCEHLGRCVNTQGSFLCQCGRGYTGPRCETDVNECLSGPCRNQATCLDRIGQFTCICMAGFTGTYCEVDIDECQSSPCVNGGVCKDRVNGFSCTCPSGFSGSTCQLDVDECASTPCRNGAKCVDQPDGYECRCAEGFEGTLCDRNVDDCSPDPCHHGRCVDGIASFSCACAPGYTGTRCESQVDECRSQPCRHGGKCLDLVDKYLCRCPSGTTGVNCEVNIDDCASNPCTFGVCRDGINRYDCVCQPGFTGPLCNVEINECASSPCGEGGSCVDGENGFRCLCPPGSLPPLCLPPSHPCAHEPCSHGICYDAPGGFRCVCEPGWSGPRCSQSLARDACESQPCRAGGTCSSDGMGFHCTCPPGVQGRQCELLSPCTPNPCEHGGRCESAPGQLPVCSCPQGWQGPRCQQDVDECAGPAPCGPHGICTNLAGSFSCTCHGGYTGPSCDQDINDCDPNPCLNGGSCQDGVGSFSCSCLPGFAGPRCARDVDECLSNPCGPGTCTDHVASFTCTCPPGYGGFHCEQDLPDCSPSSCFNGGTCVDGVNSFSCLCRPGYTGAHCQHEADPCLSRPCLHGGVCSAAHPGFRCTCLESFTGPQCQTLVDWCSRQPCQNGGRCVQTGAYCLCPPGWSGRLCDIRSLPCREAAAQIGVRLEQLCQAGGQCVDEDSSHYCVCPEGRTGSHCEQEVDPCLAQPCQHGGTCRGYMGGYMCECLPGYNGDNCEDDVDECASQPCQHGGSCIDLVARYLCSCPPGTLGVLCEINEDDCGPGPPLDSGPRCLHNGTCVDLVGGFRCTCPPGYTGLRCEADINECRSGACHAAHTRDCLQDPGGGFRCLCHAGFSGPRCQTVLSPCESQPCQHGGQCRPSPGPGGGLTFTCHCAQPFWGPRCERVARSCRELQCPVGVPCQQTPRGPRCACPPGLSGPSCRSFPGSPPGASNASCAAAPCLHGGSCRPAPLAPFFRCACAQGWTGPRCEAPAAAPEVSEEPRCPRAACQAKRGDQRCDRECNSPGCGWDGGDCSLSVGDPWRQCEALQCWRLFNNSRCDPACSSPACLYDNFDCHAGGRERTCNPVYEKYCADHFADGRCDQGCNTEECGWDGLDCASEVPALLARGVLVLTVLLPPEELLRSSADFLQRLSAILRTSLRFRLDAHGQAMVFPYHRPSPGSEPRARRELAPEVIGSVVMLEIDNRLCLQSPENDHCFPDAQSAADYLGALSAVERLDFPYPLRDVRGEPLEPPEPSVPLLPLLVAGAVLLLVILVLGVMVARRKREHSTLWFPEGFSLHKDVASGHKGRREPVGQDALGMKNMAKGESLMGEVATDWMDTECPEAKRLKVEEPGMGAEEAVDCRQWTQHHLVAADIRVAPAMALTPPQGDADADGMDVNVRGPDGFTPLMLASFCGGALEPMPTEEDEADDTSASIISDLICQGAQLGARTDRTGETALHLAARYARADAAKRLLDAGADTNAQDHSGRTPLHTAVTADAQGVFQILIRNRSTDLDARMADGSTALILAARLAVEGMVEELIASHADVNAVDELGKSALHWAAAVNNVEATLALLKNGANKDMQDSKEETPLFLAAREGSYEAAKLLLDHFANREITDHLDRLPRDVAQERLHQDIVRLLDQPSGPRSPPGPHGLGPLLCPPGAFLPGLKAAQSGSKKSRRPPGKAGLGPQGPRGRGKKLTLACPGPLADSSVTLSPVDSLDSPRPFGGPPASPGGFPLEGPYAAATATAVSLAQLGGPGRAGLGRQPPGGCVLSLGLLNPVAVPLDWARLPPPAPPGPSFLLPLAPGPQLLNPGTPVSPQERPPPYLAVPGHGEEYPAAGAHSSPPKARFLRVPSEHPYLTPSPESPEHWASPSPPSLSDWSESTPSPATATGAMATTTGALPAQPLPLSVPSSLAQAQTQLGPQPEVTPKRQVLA
Chain of Torsin-1A-interacting protein 2 (Homo sapiens) (Q8NFQ8 whole entry, looked up): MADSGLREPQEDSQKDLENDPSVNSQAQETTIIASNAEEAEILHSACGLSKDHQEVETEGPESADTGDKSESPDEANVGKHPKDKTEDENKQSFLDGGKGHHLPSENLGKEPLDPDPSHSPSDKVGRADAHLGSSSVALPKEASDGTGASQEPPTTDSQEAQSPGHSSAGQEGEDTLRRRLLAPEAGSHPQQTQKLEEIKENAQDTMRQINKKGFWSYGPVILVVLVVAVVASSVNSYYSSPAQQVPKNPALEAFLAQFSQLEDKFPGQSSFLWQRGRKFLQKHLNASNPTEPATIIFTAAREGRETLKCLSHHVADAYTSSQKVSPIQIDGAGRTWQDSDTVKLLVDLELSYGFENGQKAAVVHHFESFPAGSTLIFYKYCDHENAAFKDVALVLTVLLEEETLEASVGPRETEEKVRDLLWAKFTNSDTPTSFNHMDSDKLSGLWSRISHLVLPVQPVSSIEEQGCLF

| SMILES | composite z-score [1] | z-score [2] | z-score [3] | z-score [4] | composite z-score [5] | z-score [6] | composite z-score [7] | composite z-score [8] | composite z-score [9] | composite z-score [10] |
| --- | --- | --- | --- | --- | --- | --- | --- | --- | --- | --- |
| COc1ccc(COC(=O)NN=C2C[C@@H](O)[C@@H](O)[C@@H]3[C@@H]4C(=O)N(C5CCCCC5)C(=O)[C@@H]4CC[C@@H]23)cc1 | 0.35 | -0.703 (inactive) | -1.86 (inactive) | -0.617 (inactive) | 0.611 | -1.03 (inactive) | 0.687 | 0.159 | -0.218 | -0.127 |
| O=C1[C@H]2[C@H]3[C@H](O)[C@H](O)CC(=NOCc4ccccc4)[C@@H]3CC[C@H]2C(=O)N1c1cccc(Oc2ccccc2)c1 | 1.35 | 0.663 (inactive) | 0.277 (inactive) | -0.349 (inactive) | 1.6 | 0.589 (inactive) | 0.266 | 0.889 | 0.64 | -0.0967 |
| O=C1C=C[C@@H](O)[C@@H]2[C@@H]3C(=O)N(C4CCCCC4)C(=O)[C@@H]3CC[C@@H]12 | 0.299 | 0.126 (inactive) | -1.32 (inactive) | -1.27 (inactive) | 0.548 | -0.115 (inactive) | -0.0678 | 0.277 | 0.818 | 0.0587 |
| CC1(C)O[C@H]2OC([C@H](O)CON3C(=O)c4ccccc4C3=O)[C@H](O)[C@H]2O1 (stereo not given in full) | 0.318 | -0.702 (inactive) | -0.344 (inactive) | -0.425 (inactive) | -0.061 | 0.742 (inactive) | -0.0561 | 0.441 | 0.419 | 0.0434 |
| CCOC(=O)[C@H](Cc1ccccc1)NC(=O)CCC1CC(OC(=O)NCc2ccc3c(c2)OCO3)CC2(CCCC(COC(=O)NCCCN3CCCC3=O)O2)O1 (stereo not given in full) | 1.55 | -0.395 (inactive) | 0.0418 (inactive) | -0.0655 (inactive) | 2.08 | 0.187 (inactive) | -0.117 | 0.579 | 1 | -0.02 |
| CCOC(=O)[C@H](CC(C)C)NC(=O)CCC1CC(OC(=O)NCc2ccc3c(c2)OCO3)CC2(CCCC(COC(=O)NCCOC)O2)O1 (stereo not given in full) | 0.634 | 0.0162 (inactive) | 0.48 (inactive) | -0.958 (inactive) | 1.71 | -0.172 (inactive) | -0.205 | 0.474 | 0.793 | 0.0953 |
| COC(=O)[C@H](C)NC(=O)CCC1CC(OC(=O)NCCc2ccc(F)cc2)CC2(CCCC(COC(=O)NCc3ccccc3)O2)O1 (stereo not given in full) | 1.53 | 0.59 (inactive) | 1.04 (inactive) | 0.932 (inactive) | 1.92 | -0.755 (inactive) | -0.0898 | 0.55 | 1.1 | -0.0314 |
| COC(=O)CC=C[C@@H](C)[C@@H](C=NOC[C@@H](C)[C@H](OCc1ccccc1)C(C)C)OC | 0.823 | 0.0783 (inactive) | -0.466 (inactive) | 1.13 (inactive) | 0.227 | -0.0725 (inactive) | -0.215 | 0.293 | 0.232 | -0.126 |
| COC(=O)[C@H](C)NC(=O)CCC1CC(OC(=O)NCc2ccc3c(c2)OCO3)CC2(CCCC(COC(=O)NCCc3ccc(Cl)cc3)O2)O1 (stereo not given in full) | 0.898 | 0.341 (inactive) | 0.744 (inactive) | -0.529 (inactive) | 0.945 | 0.181 (inactive) | -0.14 | 0.621 | 0.67 | -0.0675 |
| COc1ccc(O[C@H]2C=C[C@@H](c3ccccc3)O[C@@H]2CO)cc1 | 0.018 | 0.711 (inactive) | -1.27 (inactive) | -1.02 (inactive) | 0.0141 | 0.299 (inactive) | -0.0603 | 0.14 | 0.0607 | -0.0146 |
| C=C(C)C(=O)OC[C@H]1CN2[C@@H](CC[C@@H](C)[C@@H]2c2ccc(Br)cc2)C(=O)O1 | 0.164 | 0.0739 (inactive) | -3.38 (inactive) | -0.424 (inactive) | 0.162 | 0.436 (inactive) | -0.166 | 0.195 | -0.775 | -0.144 |
| CCCCOC(OCCCC)C(O)CSc1ccc2ccccc2c1 (stereo not given) | 0.642 | 0.12 (inactive) | -2.25 (inactive) | 0.594 (inactive) | 0.556 | -0.419 (inactive) | -0.136 | 0.542 | 0.776 | -0.15 |
| COC(=O)CC=C[C@@H](C)[C@@H](C=NOC[C@@H](O)[C@H]1O[C@@H]2OC(C)(C)O[C@@H]2[C@H]1O)OC | 0.297 | 0.439 (inactive) | 0.429 (inactive) | 0.303 (inactive) | 0.31 | -0.125 (inactive) | -0.183 | 0.505 | 0.845 | 0.0536 |
| CCOC(=O)CCN1C(=O)[C@H]2[C@H]3[C@H](O)[C@H](O)CC(=NOCC(C)C)[C@@H]3CC[C@H]2C1=O | 0.868 | -0.535 (inactive) | -0.219 (inactive) | -0.629 (inactive) | -0.953 | -0.127 (inactive) | -0.0956 | 1.39 | -0.321 | 0.163 |
| CON(C)C(=O)c1nnc2c(n1)[nH]c1ccccc12 | 0.194 | -0.545 (inactive) | 0.577 (inactive) | -0.298 (inactive) | 0.3 | 0.816 (inactive) | -0.0931 | 0.586 | 0.483 | -0.121 |

From PubChem BioAssay
